Inconclusive results are not listed. Active and inactive are the calls of the source. The calls were made as follows, unless noted: active = hit-call score of the fitted dose curve at least 0.9, where 1 is the maximum; inactive = score below 0.9.

A word on the AC50: it is the concentration at which the activity in the assay is half-maximal.

A short description of assay [1]: ATG_NRF2_ARE_CIS: Attagene CIS-FACTORIAL HepG2 Assay for human Nuclear Factor Erythroid 2 Related Factor 2 (NFR2) response to Antioxidant Response Elements (ARE) (AID 2282992).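 As to AC50: reporter mRNA level measured by RT-PCR and capillary electrophoresis fluorescence.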 The settings on record: HepG2 Attagene ARE/NRF2 reporter, transcription factor activity; actives raise or lower the signal. The essentials: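 Fluorescence intensity of reporter-specific cDNA fragments, separated by capillary electrophoresis, reflects mRNA induction in transfected HepG2 cells at 24 h. Activity is fitted bidirectionally, DMSO serving as baseline.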

Assay [2] is described as follows: ATG_Oct_MLP_CIS: Attagene CIS-FACTORIAL HepG2 Assay for human Octamer-Binding Transcription Factor (Oct) (AID 2282993). The settings on record: HepG2 Attagene cis-factorial Oct reporter, mRNA; actives raise or lower the signal. The gist of the method: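 Transient MRTU transfection of HepG2 → 24 h compound treatment → RNA isolation, reverse transcription, PCR → 6-FAM primer extension, HpaI digest → capillary electrophoresis. Activity fitted both directions against DMSO.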

Assay [3] addresses Cellular tumor antigen p53 (Homo sapiens) (UniProt P04637). The assay can be described thus: ATG_p53_CIS: Attagene CIS-FACTORIAL HepG2 Assay for human p53 Transcription Factor (AID 2282994). The settings on record: HepG2 p53 cis-element reporter, Attagene mRNA; actives raise or lower the signal. The gist of the method: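 Transiently transfected HepG2 (multiple cis reporter transcription units); exposure 24 h; reporter RNA via RT-PCR, 6-FAM extension, 2 h HpaI digest at 37 C, CE detection; DMSO baseline.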

Assay [4] is described as follows: BSK_3C_TissueFactor: BioMAP Diversity Plus: 3C Assay for Tissue Factor Biomarker Activity (AID 2282997). As to conditions: BioMAP 3C HUVEC, tissue factor biomarker readout; actives raise or lower the signal. The gist of the method:
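Cells used were primary human umbilical vein endothelial cells. They were dosed with chemical, and after 24 h Tissue Factor was quantified by ELISA. Curves were fitted bidirectionally with DMSO as baseline.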

Assay [5] can be described thus: BSK_3C_uPAR: BioMAP Diversity Plus: 3C Assay for Urokinase-type plasminogen activator receptor (uPAR) Biomarker Activity (AID 2282998). As to conditions: BioMAP 3C HUVEC, uPAR biomarker ELISA; actives raise or lower the signal. The gist of the method: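 ELISA readout of uPAR on human vascular endothelium (umbilical vein primary cells), taken 24 h after chemical dosing. Increases and decreases are both fitted relative to DMSO vehicle.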
Background: In an ELISA, binding on a coated surface is turned into a signal by an enzyme label.

The nature of assay [6]: BSK_3C_VCAM1: BioMAP Diversity Plus: 3C Assay for Vascular cell adhesion molecule 1 (VCAM1) Biomarker Activity (AID 2282999). As to conditions: BioMAP 3C HUVEC, VCAM1 ELISA, cytokine-stimulated; actives raise or lower the signal. The gist of the method: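 Activity fitted in both directions relative to DMSO, with ELISA measurement of the surface marker on primary HUVEC (3C) at 24 h post-treatment; parallel SRB staining (0.1% SRB, TCA-fixed, 560 nm) flagged overt cytotoxicity.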

Assay [7] can be described thus: BSK_4H_Eotaxin3: BioMAP Diversity Plus: 4H Assay for Eotaxin 3 Biomarker Activity (AID 2283000).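 As to outcome: CCL26 protein level quantified by ELISA in parallel with SRB cytotoxicity check.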 The settings on record: primary human endothelial cells (HUVEC); actives raise or lower the signal. The gist of the method:
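Endothelial primary cells (human umbilical vein) exposed to compound for 24 h. ELISA detection of Eotaxin-3.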

For assay [8], the target named is human Peroxisome Proliferator-activated Receptor alpha (PPARa), PPARA (gene 5465) (UniProt Q07869). The assay is described as follows: ATG_PPARa_TRANS: Attagene TRANS-FACTORIAL HepG2 Assay for human Peroxisome Proliferator-activated Receptor alpha (PPARa) (AID 2283001; active = hit-call score of the fitted dose curve at least 0.9, where 1 is the maximum). The gist of the method:
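Transfected HepG2 cells treated with test chemical for 24 h. RNA isolated, reverse-transcribed with oligo(dT), PCR-amplified, FAM-labelled and HpaI-digested. Fragments sized by capillary electrophoresis; gain-of-signal fit relative to DMSO.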

Read-out in assay [9]: Intercellular Adhesion Molecule 1 (ICAM1), ICAM1 (gene 3383)
The assay is described as follows: BSK_3C_ICAM1: BioMAP Diversity Plus: 3C Assay for Intercellular Adhesion Molecule 1 (ICAM1) Biomarker Activity (AID 2283003). As to conditions: primary human endothelial cells (HUVEC); actives raise or lower the signal. The essentials:
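Using DMSO as baseline, bidirectional curve fitting was applied to ICAM-1 ELISA signals from HUVEC in the 3C system, measured 24 h after compound addition.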

Assay [10] deals with human Retinoic Acid Receptor beta (RARb), RARB (gene 5915) (UniProt P10826). The assay can be described thus: ATG_RARb_TRANS: Attagene TRANS-FACTORIAL HepG2 Assay for human Retinoic Acid Receptor beta (AID 2283004; active = hit-call score of the fitted dose curve at least 0.9, where 1 is the maximum). The essentials:
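HepG2, transient MRTU transfection, NR–Gal4 chimera, 24 h treatment; RT-PCR plus CE fluorescence detection of reporter mRNA; gain of signal vs DMSO.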

Assay [11] concerns the target Peroxisome proliferator-activated receptor gamma (Homo sapiens) (UniProt P37231). The assay can be described thus: ATG_PPARg_TRANS: Attagene TRANS-FACTORIAL HepG2 Assay for human Peroxisome Proliferator-activated Receptor-gamma (PPARg) (AID 2283007; active = hit-call score of the fitted dose curve at least 0.9, where 1 is the maximum). The gist of the method: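 A TRANS-format multiplexed reporter assay measures activity of an exogenous chimeric NR-Gal4 protein in HepG2 cells. After 24 h of chemical exposure, reporter transcripts are amplified, fluorescently labelled and sized by capillary electrophoresis, with gain of signal scored against DMSO.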

For assay [12], the target named is human RAR-related Orphan Receptor gamma (RORg), RORC (gene 6097) (UniProt P51449). The assay can be described thus: ATG_RORg_TRANS: Attagene TRANS-FACTORIAL HepG2 Assay for human RAR-related Orphan Receptor gamma (RORg) (AID 2283011; active = hit-call score of the fitted dose curve at least 0.9, where 1 is the maximum). The gist of the method: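 Activity is scored as increase in GAL4-UAS reporter mRNA over DMSO, detected by fluorescent RT-PCR and capillary electrophoresis in HepG2 cells transiently expressing a RORg-Gal4 chimera, 24 h after dosing.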
Sequence of human RAR-related Orphan Receptor gamma (RORg), RORC (gene 6097) (P51449 whole entry, looked up, the tested form may be a part): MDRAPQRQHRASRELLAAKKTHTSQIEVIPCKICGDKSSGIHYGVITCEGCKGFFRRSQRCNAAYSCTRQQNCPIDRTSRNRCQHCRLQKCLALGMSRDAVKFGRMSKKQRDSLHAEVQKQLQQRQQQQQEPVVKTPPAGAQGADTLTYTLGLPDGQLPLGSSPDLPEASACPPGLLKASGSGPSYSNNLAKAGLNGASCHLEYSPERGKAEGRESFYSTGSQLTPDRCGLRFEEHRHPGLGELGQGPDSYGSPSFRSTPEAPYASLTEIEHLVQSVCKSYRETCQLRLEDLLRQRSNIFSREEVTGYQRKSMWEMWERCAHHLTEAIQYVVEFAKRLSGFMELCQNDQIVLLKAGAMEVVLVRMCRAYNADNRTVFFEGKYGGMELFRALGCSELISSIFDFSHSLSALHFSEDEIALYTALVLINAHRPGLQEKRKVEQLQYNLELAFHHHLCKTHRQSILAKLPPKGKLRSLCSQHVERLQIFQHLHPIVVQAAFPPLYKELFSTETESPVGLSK

A short description of assay [13]: BSK_3C_Proliferation: Cell Proliferation Assessment in the BioMAP Diversity Plus: 3C Assay (AID 2283006).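 As to AC50: potency may reflect either rise or fall in cell number versus DMSO.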 The settings on record: primary human endothelial cells (HUVEC). The gist of the method:
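Measured here: sulforhodamine B (0.1%) staining of TCA-fixed sub-confluent umbilical vein endothelial cultures 48 h post-dosing, absorbance 560 nm. DMSO served as negative control and baseline; both signal gain and loss were modelled.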

Assay [14] addresses Retinoic acid receptor RXR-alpha (Homo sapiens) (UniProt P19793). The assay is described as follows: ATG_RXRa_TRANS: Attagene TRANS-FACTORIAL HepG2 Assay for human Retinoid X Receptor alpha (RXRa) (AID 2283012; active = hit-call score of the fitted dose curve at least 0.9, where 1 is the maximum). The essentials:
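Chimeric NR-GAL4 trans-activation in HepG2, 24 h treatment; reporter transcripts quantified by fluorescence on capillary electrophoresis, analysed for upward change from DMSO.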

Assay [15] concerns the target Nuclear receptor subfamily 1 group I member 2 (Homo sapiens) (UniProt O75469). The assay can be described thus: ATG_PXR_TRANS: Attagene TRANS-FACTORIAL HepG2 Assay for human Pregnane X Receptor (PXR) (AID 2283008; active = hit-call score of the fitted dose curve at least 0.9, where 1 is the maximum). The essentials:
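Transient HepG2 transfectants carrying multiplexed reporter transcription units; PXR activity read through a Gal4 chimera. 24 h exposure. RT-PCR/CE fluorescence; upward curve fit referenced to DMSO.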

Assay [16] has as its target human Retinoic Acid Receptor gamma (RARg), RARG (gene 5916) (UniProt P13631). The assay is described as follows: ATG_RARg_TRANS: Attagene TRANS-FACTORIAL HepG2 Assay for human Retinoic Acid Receptor gamma (RARg) (AID 2283009; active = hit-call score of the fitted dose curve at least 0.9, where 1 is the maximum). The gist of the method: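 Gain-of-signal relative to DMSO is reported from fluorescent capillary electrophoresis of RT-PCR reporter products. These came from HepG2 cells expressing transfected RARg-GAL4 chimeras with UAS reporters, harvested 24 h after dosing.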

Assay [17] deals with human RAR-related Orphan Receptor beta (RORb), RORB (gene 6096) (UniProt Q92753). The assay can be described thus: ATG_RORb_TRANS: Attagene TRANS-FACTORIAL HepG2 Assay for human RAR-related Orphan Receptor beta (RORb) (AID 2283010; active = hit-call score of the fitted dose curve at least 0.9, where 1 is the maximum). The gist of the method:
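Multiplexed transcription-factor reporter assay: HepG2 cells transiently carrying NR-Gal4/GAL4-UAS constructs, 24 h treatment, mRNA quantified by RT-PCR plus capillary electrophoresis fluorescence; activity scored as induction over DMSO.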

Assay [18] addresses Retinoic acid receptor alpha (Homo sapiens) (UniProt P10276). The assay can be described thus: ATG_RARa_TRANS: Attagene TRANS-FACTORIAL HepG2 Assay for human Retinoic Acid Receptor alpha (RARa) (AID 2283005; active = hit-call score of the fitted dose curve at least 0.9, where 1 is the maximum). The gist of the method: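 Reporter transcripts, measured by RT-PCR with fluorescent labeling and capillary electrophoresis after 24 h dosing, reflect activity of an exogenous human RARa–GAL4 fusion in transiently transfected HepG2. Fitted for increase relative to DMSO.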

Sequence of Peroxisome proliferator-activated receptor gamma (Homo sapiens) (P37231 whole entry, looked up, the tested form may be a part): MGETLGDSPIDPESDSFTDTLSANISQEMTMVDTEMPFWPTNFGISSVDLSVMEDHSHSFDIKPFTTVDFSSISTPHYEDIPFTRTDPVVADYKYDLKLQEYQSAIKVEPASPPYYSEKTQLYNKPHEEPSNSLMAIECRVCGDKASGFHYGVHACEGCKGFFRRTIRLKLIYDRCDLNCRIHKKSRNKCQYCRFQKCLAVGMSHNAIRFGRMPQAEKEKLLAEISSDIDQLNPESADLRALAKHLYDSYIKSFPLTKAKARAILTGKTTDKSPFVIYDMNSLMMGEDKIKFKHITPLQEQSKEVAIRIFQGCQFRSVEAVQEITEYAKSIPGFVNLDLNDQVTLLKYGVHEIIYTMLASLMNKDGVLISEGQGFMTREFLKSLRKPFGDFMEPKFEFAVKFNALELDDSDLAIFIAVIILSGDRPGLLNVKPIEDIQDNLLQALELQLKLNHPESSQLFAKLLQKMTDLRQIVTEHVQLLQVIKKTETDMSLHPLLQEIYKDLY
Sequence of Cellular tumor antigen p53 (Homo sapiens) (P04637 whole entry, looked up): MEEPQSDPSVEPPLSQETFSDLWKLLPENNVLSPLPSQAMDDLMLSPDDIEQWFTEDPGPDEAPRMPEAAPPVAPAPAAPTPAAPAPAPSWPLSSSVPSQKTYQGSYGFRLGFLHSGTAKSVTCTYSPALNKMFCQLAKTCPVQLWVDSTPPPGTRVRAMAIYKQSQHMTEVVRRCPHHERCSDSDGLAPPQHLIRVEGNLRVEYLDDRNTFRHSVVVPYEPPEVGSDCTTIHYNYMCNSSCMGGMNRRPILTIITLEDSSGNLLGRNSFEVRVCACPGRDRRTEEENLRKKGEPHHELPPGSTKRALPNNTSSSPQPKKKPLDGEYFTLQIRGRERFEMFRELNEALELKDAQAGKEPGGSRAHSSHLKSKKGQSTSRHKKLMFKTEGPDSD
Sequence of human Peroxisome Proliferator-activated Receptor alpha (PPARa), PPARA (gene 5465) (Q07869 whole entry, looked up, the tested form may be a part): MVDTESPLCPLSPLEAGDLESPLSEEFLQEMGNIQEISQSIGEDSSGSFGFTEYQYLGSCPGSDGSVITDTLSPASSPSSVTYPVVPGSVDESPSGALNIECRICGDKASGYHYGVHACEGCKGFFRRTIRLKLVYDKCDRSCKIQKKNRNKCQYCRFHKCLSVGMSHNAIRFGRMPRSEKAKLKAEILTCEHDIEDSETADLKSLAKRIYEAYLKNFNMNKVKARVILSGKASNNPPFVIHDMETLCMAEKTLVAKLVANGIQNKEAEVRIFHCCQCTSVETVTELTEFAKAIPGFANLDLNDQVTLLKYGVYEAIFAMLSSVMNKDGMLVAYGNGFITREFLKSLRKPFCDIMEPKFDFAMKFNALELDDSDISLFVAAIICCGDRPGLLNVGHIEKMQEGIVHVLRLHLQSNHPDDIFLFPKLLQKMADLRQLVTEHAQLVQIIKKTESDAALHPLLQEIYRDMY
Sequence of human Retinoic Acid Receptor beta (RARb), RARB (gene 5915) (P10826 whole entry, looked up, the tested form may be a part): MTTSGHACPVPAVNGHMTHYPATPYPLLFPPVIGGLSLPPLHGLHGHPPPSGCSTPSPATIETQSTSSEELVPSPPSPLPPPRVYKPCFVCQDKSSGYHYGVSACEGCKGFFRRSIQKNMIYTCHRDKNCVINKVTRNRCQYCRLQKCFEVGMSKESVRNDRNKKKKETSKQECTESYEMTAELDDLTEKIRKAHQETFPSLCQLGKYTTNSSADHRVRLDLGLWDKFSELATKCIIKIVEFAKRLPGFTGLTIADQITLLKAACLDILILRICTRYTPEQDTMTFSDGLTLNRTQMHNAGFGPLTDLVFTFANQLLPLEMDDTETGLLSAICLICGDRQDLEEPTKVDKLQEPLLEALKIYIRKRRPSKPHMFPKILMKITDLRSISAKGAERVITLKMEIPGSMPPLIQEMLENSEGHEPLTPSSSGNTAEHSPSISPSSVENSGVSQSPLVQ
Sequence of Retinoic acid receptor RXR-alpha (Homo sapiens) (P19793 whole entry, looked up, the tested form may be a part): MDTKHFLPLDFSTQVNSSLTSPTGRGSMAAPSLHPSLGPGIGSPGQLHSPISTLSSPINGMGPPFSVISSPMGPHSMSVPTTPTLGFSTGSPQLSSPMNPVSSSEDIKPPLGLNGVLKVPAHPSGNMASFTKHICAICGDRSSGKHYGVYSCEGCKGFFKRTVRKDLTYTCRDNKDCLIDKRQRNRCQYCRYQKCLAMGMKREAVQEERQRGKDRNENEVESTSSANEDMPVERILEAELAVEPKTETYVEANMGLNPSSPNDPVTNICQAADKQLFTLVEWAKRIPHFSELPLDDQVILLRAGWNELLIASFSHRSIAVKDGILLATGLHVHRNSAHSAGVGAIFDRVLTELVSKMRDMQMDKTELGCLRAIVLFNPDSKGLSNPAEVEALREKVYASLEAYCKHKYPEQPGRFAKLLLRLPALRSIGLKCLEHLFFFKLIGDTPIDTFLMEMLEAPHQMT
Sequence of Nuclear receptor subfamily 1 group I member 2 (Homo sapiens) (O75469 whole entry, looked up, the tested form may be a part): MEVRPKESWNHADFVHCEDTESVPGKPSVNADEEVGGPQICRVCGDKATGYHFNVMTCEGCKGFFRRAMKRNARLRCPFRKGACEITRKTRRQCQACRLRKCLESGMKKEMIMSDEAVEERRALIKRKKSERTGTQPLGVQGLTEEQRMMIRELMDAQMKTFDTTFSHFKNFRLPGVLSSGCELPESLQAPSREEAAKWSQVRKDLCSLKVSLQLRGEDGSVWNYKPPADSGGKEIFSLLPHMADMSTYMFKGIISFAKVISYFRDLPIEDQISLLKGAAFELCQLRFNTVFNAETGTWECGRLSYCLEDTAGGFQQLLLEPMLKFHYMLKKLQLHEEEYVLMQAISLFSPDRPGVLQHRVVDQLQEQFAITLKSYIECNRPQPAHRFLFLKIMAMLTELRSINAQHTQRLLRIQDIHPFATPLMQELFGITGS
Sequence of Retinoic acid receptor alpha (Homo sapiens) (P10276 whole entry, looked up, the tested form may be a part): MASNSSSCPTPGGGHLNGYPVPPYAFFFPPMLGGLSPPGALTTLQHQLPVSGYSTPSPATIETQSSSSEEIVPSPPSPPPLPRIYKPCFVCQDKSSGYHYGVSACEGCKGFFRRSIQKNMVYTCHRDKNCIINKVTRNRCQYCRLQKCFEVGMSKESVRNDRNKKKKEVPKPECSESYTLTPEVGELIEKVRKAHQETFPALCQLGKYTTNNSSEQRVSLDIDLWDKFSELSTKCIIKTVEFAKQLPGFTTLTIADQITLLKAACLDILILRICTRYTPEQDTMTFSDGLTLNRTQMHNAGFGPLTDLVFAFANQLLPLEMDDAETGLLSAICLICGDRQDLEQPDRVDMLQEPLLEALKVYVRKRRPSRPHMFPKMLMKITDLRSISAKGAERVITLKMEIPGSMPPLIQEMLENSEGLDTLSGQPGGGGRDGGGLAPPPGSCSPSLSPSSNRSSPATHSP
Sequence of human Retinoic Acid Receptor gamma (RARg), RARG (gene 5916) (P13631 whole entry, looked up, the tested form may be a part): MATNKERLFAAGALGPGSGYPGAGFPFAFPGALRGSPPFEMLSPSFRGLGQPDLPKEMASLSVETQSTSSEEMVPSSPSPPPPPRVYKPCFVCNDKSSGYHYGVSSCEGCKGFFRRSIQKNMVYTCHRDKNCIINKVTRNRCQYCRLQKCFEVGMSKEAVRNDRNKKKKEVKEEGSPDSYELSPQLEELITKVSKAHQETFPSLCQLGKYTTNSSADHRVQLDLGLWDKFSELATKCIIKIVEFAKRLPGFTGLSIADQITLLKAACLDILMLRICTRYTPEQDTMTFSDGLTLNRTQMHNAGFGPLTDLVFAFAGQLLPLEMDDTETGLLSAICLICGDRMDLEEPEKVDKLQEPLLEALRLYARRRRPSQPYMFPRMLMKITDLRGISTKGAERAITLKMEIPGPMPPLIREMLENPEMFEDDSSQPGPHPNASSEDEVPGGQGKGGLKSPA
Sequence of human RAR-related Orphan Receptor beta (RORb), RORB (gene 6096) (Q92753 whole entry, looked up, the tested form may be a part): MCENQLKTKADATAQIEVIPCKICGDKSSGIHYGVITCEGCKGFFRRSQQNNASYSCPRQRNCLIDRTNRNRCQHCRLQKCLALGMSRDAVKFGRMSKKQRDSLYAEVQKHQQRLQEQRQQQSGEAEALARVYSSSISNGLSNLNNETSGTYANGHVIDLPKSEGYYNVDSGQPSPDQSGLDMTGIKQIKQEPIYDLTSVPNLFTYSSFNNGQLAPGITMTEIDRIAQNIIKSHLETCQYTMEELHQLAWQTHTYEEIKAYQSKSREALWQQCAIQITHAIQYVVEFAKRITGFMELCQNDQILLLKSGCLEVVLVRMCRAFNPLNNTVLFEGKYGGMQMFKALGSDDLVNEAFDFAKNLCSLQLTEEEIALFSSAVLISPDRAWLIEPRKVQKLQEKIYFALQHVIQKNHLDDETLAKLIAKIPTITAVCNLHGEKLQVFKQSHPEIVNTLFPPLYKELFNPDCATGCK

Regarding `O=C(O)c1cccc(Oc2ccccc2)c1`, the outcome in assay [1], in [2], in [3], in assay [4], in [5] and in assay [6] was inactive. Moreover, the result in [7], in assay [8], in assay [9], in assay [10] and in [12] was inactive. Also, the concentration at half-maximal activity (AC50) in [11] was 59.8 µM (active).
As for `COC(=O)c1c(Cl)c(Cl)c(C(=O)OC)c(Cl)c1Cl`, the compound was called inactive in [1], in assay [2], in assay [3], in assay [4], in [5] and in assay [6]. For the same compound, the outcome in assay [7], in assay [8], in [9], in [12] and in assay [14] was inactive. Further, the AC50 was 14.6 µM (active) in assay [13] and 35.9 µM (active) in [11].
`Nc1ccc(Nc2ccccc2)cc1`: the AC50 in [1] is 47.1 µM (active); in [2], 32 µM (active); in [4], 0.903 µM (active); in assay [6], 4.54 µM (active); in [7] it was 3.97 µM (active); in assay [13] it was 3.97 µM (active). The result in assay [3], in assay [5], in [8], in assay [9], in assay [10] and in assay [11] was inactive. The call in assay [14] was inactive.
For `O=C1OC(=O)C2C3C=CC(C3)C12` (stereo unspecified), the outcome in assay [1], in assay [2], in assay [3], in assay [4], in assay [5] and in assay [6] was inactive. The outcome in assay [7], in assay [8], in assay [9], in [13], in assay [11] and in assay [15] was inactive. In addition, in assay [14], the compound was classed as inactive.
For `CCCCCCCCO`, the outcome in assay [1], in assay [2], in [3], in assay [4], in assay [5] and in assay [6] was inactive. Further, the outcome in assay [7], in [8], in [9], in assay [10], in assay [13] and in assay [11] was inactive. The call in assay [16] and in assay [14] was inactive.
As for `COc1ccc2sc(C(=O)Nc3nnn[nH]3)c(OC(C)C)c2c1`, the AC50 in assay [1] is 70.2 µM (active); in [2], 155 µM (active); in [3], 71.4 µM (active); in assay [4], 22.5 µM (active); in assay [5] it was 5.51 µM (active); in [6], 23.7 µM (active). Further, the AC50 in [7] is 23.3 µM (active); in [9], 26.4 µM (active); in assay [13], 9.42 µM (active); in assay [11], 22.9 µM (active). The compound was called inactive in [8], in assay [12] and in assay [14].
In the case of `CC/C(=C\C(=N/O)C(N)=O)C(C)[N+](=O)[O-]` (stereo unspecified), the AC50 is 38.7 µM (active) in [1], 20 µM (active) in assay [6] and 28.1 µM (active) in assay [11]. Further, the call in [2], in assay [3], in assay [4], in assay [5], in assay [7] and in [8] was inactive. The outcome in [9], in [13], in assay [17], in [12] and in [14] was inactive.
On to `Cc1[nH]cnc1C[C@H]1CCc2c(C)c3ccccc3n2C1=O`, for which the compound was called inactive in [1], in assay [4], in assay [6], in assay [8], in assay [9] and in assay [18]. Further, the result in [16] and in assay [14] was inactive. The AC50 in [2] is 21 µM (active); in assay [3], 7.45 µM (active); in assay [5] it was 27.4 µM (active); in assay [7] it was 29.6 µM (active).
In the case of `CC[C@H]1OC(=O)[C@H](C)[C@@H](O[C@H]2C[C@@](C)(OC)[C@@H](O)[C@H](C)O2)[C@H](C)[C@@H](O[C@@H]2O[C@H](C)C[C@H](N(C)C)[C@H]2O)[C@](C)(O)C[C@@H](C)C(=O)[C@H](C)[C@@H](O)[C@]1(C)O`, the result in assay [1], in [2], in assay [3], in assay [4], in assay [5] and in assay [6] was inactive. Also, the result in assay [7], in assay [8], in assay [9], in assay [18], in [15] and in [17] was inactive.

The values above are taken from PubChem BioAssay (EPA / NIEHS).
